# Bioassay records: PubChem, several laboratories
# GDH-TPI counter: GDH-TPI coupling enzyme inhibitors, primary screen, artefact control for M. tuberculosis FBA inhibitor project, biochemical, absorbance, full deck; GDH-TPI coupled enzyme counterscreen, NADH absorbance; inhibition, % at 4.8 µM; hit rate 1.2% among 360,000;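 also: 0% = DMSO wells and 100% = wells lacking the enzyme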
# VHR inh abs: VHR1 phosphatase inhibitors, primary screen, biochemical, absorbance, uHTS. recombinant VHR phosphatase, pNPP absorbance. AID 1654, 2009. inhibition, % at 13.3 µM. Dual specificity protein phosphatase 3 (Homo sapiens), P51452. hit rate 0.52% among 290,000; in the data active = inhibition above about 50%
# FBA Mtb inh: Mtb FBA enzyme inhibitors, primary screen, biochemical, fluorescence, strain H37Rv | inhibition, % at 1 µM | AID 588726, 2011 | purified M. tuberculosis FBA, fluorescence read-out | hit rate 2.3% among 360,000; in the data active = inhibition above about 27%;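 also: 0% = vehicle and 100% = reference inhibitor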
# 3CLpro inhibitor: SARS-CoV 3CLpro protease inhibitors, primary screen, biochemical, quenched FRET; Replicase polyprotein 1ab (Severe acute respiratory syndrome coronavirus), P0C6X7; recombinant SARS-CoV 3CLpro, quenched FRET peptide cleavage; inhibition, % at 6 µM; hit rate 0.14% among 290,000; AID 1706, 2009; in the data active = inhibition above about 12%
# CCHFV vOTU inh: CCHFV vOTU protease inhibitors, primary screen, biochemical, Pep-AMC substrate, fluorescence; Crimean-Congo hemorrhagic fever virus L polyprotein viral ovarian tumor (vOTU) protease …; inhibition, % at 11.5 µM; hit rate 0.55% among 370,000; also: 0% = vehicle wells with enzyme and 100% = no enzyme wells
# RecA intein inh: Mtb RecA intein splicing inhibitors, primary screen, biochemical, fluorescence, HTS; Protein RecA (Mycobacterium tuberculosis (strain ATCC 25618 / H37Rv)), P9WHJ3; cell-free RecA intein splicing; inhibition, % (no concentration beside the values); hit rate 0.75% among 290,000; in the data active = inhibition above about 30%;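 also: 0% = vehicle wells and 100% = reference inhibitor control wells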
# Target sequence (P9WHJ3 whole entry, looked up): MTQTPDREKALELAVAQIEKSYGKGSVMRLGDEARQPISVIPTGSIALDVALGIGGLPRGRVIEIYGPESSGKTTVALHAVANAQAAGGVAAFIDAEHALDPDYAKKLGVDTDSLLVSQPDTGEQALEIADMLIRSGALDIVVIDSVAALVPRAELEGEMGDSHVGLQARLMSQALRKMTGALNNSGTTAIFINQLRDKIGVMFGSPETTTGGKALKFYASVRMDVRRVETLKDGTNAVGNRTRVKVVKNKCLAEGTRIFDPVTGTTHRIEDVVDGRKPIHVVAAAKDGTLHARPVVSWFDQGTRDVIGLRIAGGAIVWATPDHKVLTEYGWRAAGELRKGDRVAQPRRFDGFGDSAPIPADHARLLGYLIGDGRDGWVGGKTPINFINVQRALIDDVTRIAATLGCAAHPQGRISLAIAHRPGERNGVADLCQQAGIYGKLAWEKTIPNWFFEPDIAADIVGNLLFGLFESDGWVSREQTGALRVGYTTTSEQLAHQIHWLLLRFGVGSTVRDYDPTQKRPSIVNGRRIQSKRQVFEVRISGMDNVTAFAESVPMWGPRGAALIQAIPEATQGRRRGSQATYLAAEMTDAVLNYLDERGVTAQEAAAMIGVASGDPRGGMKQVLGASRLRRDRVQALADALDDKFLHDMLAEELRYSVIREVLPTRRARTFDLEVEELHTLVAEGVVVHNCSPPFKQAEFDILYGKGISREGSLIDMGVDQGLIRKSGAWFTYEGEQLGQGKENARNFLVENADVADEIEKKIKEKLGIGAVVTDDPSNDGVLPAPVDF
# * marks the source's active call; other numbers are inactive results; . = not tested or not shown; + = active, no number. A selection: hits, their analogues and other compounds. The true share with any hit is near 4.7%. Rule as the data show it, unless noted: active = inhibition above about 30%; inactive = the rest.
SMILES,GDH-TPI counter,VHR inh abs,FBA Mtb inh,3CLpro inhibitor,CCHFV vOTU inh,RecA intein inh
O=C(N/N=C/c1ccc(O)c([N+](=O)[O-])c1)C(O)(c1ccccc1)c1ccccc1,35*,9,-4,4,14,.
COC(=O)CN1CCN(C(=O)c2csc(-c3ccccc3)n2)CC1,.,.,.,.,-4,.
CN1C(=O)C(Cc2ccc3c(c2)OCO3)C(=O)N(C)C1=O,.,-15,.,-2,.,30*
O=C(Nc1ccc(-n2cccn2)cc1)C1CCCCN1Cc1cccc2c1OCO2 (stereo unspecified),9,18,-2,1,-2,5
Oc1[nH]c2ccccc2c1N=NC(=S)NCC1CCCO1 (stereo unspecified),21,13,-8,1,-3,10
CCOc1ccccc1C1CC(=O)Nc2c1c(=O)n(C)c(=O)n2C (stereo unspecified),12,-14,-1,-1,-7,1
CNc1cncc(-c2ccc(CN(C)C)cc2)n1,6,.,+,.,-300,.
Cc1oncc1-c1cn2ccccc2n1,7,29,22,5,3,0
O=C1OCCN1C(=O)[C@H]1[C@H](c2ccccc2)C(c2ccccc2)=NN1c1ccc(Br)cc1,16,.,43*,.,-60,.
CCC(=O)OCc1cc(=O)oc2ccc3ccccc3c12,16,17,170*,-6,-232,-5
CCOc1ccc2[nH]c(=O)c(=O)[nH]c2c1,35*,-11,3,-1,5,.
COc1ccc(N(CCC#N)C(=O)/C(C#N)=C\c2cccs2)cc1,37*,17,1,-4,-2,2
CCCCN(C)C(=O)c1ccc(Nc2nc(C(N)CCc3ccccc3)cs2)nc1 (stereo unspecified),6,.,7,.,25,.
CCc1ccc2c(CSc3nnnn3C)cc(=O)oc2c1,34*,21,8,-1,-6,1
CCC(=O)Nc1nnc(/C=C/c2ccc(OC)cc2)s1,43*,4,-12,-3,-33,-2
COc1ccccc1N(C(=O)CNC(=O)c1ccco1)C(C(=O)NCC1CCCO1)c1ccccc1 (stereo unspecified),-7,6,-2,4,-13,0
Cc1c(/C=N/Nc2ccc(F)cc2)c(O)n(C)c(=O)c1C#N,33*,25,-6,-2,9,-4
COc1ccc(CN2C(=O)C(CC(=O)NCC3CCCCC3)CC(C(=O)N3CCOCC3)=C2C)cc1 (stereo unspecified),2,.,-1,.,3,.
Nc1ccc(S(=O)(=O)Nc2nccc(/C=C/c3cccc(Br)c3)n2)cc1,20,38,-6,-2,6,3
CC(=O)NC(c1cccc(F)c1)c1nc(-c2ccc(N(C)C)cc2)cs1 (stereo unspecified),13,.,2,.,-3,.
COC(=O)CCCC(=O)N1CCC(n2nccc2NC(=O)CCOc2ccccc2)CC1,3,89,-3,7,-7,-2
COc1ccc(-c2cc(=O)c3c(OC)c(OC)c(OC)c(OC)c3o2)cc1,51*,.,2,.,-1,.
O=C(N/N=C/c1cccc(O)c1)c1ccccc1O,16,9,-2,-3,16,-6
O=C1CCc2cc(S(=O)(=O)N3CCN(c4ccccc4Cl)CC3)ccc2N1,.,.,.,.,6,.
Cc1cn([C@H]2C[C@H](O)[C@@H](CNC(=O)[C@H](N)Cc3cn(COCc4ccccc4)cn3)O2)c(=O)[nH]c1=O,-3,.,-1,.,-6,.
SMILES,GDH-TPI counter,VHR inh abs,FBA Mtb inh,3CLpro inhibitor,CCHFV vOTU inh,RecA intein inh
O=C(CSc1nc2ccccc2o1)N/N=C/c1ccccc1,-5,-7,0,4,-23,0
O=C(Nc1ccc2c(c1)OCO2)NC1CCN(S(=O)(=O)c2ccc(F)cc2)CC1,.,.,.,.,-5,.
Cc1cc(=O)oc(C)c1C(=O)NCCCN1CCN(c2ccc(F)cc2)CC1,40*,-5,-2,-1,4,0
COC(=O)C1CCCN(C(=O)C2CCN(S(=O)(=O)c3cccs3)CC2)C1 (stereo unspecified),.,.,.,.,-7,.
Clc1ccccc1CSc1nc2ccncc2[nH]1,-6,12,1,0,-3,0
Cc1c(/C(O)=C2/C(=O)C(=O)N(CCN3CCOCC3)C2c2ccccn2)cnn1-c1ccccc1 (stereo unspecified),6,26,-2,-3,7,13
COc1ccc(-n2c(C)cc(C(=O)CCl)c2C)cc1,3,22,4,2,13,34*
COc1ccc(C(=O)/C=C/N2CCCCC2)cc1OC,50*,24,0,4,0,1
COc1ccc(C2C(C(C)=O)=C(O)C(=O)N2c2nc3ccccc3s2)cc1OC (stereo unspecified),9,-6,8,1,14,-2
CC1(C)CC(=O)C(C=Nc2ccccc2C(=O)O)=C(O)C1,42*,10,13,-6,-12,-4
C=CCN(CC=C)c1cnn(-c2nc3ccccc3[nH]2)c(=O)c1Cl,19,-10,2,2,-1,-5
O=C1N/C(=N\N=C\c2ccccn2)SC1Cc1cccc(SC(F)F)c1 (stereo unspecified),47*,33,0,-1,3,2
CNc1cncc(-c2ccc(O)cc2)n1,23,.,131*,.,-173,.
CC(=O)/C=C1/C(=O)Nc2ccccc21,0,16,-1,3,1,62*
Cc1onc(-c2ccccc2)c1C(=O)NC1CC1,5,.,4,.,3,.
CC(=O)c1ccc(N2CCN(C(=O)CCCc3nc4ccccc4s3)CC2)cc1,32*,46,1,1,2,.
COC(=O)c1cc(OC)c(OC)cc1N=CC1=C(O)CC(C)(C)CC1=O,9,55*,3,3,5,1
C[C@@H]1CN([C@@H](C)CO)C(=O)c2cc(Br)cnc2O[C@H]1CN(C)C(=O)C1CC1,1,.,2,.,-5,.
COC(=O)c1ccc(OCC2NCCc3cc(OC)c(OC)cc32)cc1 (stereo unspecified),7,56*,7,1,.,-4
COc1ccccc1/C=N/Nc1cc(N(C)C)nc(N(C)C)n1,17,27,-6,0,13,44*
Cc1cc(Cl)c2oc(C(=O)N(CCO)Cc3ccccc3)c(C)c2c1,-4,-35,1,4,25,8
CCn1cc(C(=O)NNC(=O)c2ccc(Cl)cc2)c(=O)c2ccc(C)nc21,5,52*,2,0,.,-2
